Screening data deposited in PubChem BioAssay by several laboratories.
This is a sample that favours compounds with a hit; in the whole collection about 1.5% have one here.
CRFBP-R2 agonist = agonists of human CRF-binding protein/CRF-R2 receptor complex; HEK293 CRF-R2/CRF-BP, calcium dye fluorescence (FLIPR); percent of saturating CRF peptide response; 350,000 compounds, 0.46% hits; activation, % at 13.2 µM;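 active means activation of at least 50%, plus an integration ratio under a set limit after plate pattern correction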
cardiac RTF act = increases calcium sensitivity of human cardiac regulated thin filaments. P19429+P45379. IANBD-labeled TnC RTF fluorescence at EC20 calcium; 0% EC20 calcium, 100% full calcium. activation, % at 7.2 µM. 340,000 compounds, 0.24% hits. AID 493008;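 active means activation above the mean over all tested compounds plus 3 SD, cut at about 30% in these data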;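 further: rise in fluorescence read as greater calcium sensitivity of cardiac thin filaments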
IDE act = boosts human insulin-degrading enzyme activity in HEK cells | AID 493087 | 340,000 compounds, 0.073% hits | P14735 | FAbeta-B cleavage, fluorescence polarization; 0% vehicle, 100% cell-free pure enzyme wells | activation, % at 5.96 µM;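 active means activation above the mean of all tested compounds plus 3 SD, set per screening campaign, cut at about 17% in these data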
IDE inh = cellular human IDE inhibition | P14735 | 320,000 compounds, 0.41% hits | AID 434962 | HEK cells, FAbetaB cleavage, fluorescence polarization | inhibition, % at 5.59 µM;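 active means percent inhibition above the average of all tested compounds plus 3 SD, set per screening campaign, cut at about 16% in these data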;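 further: IDE supplied by intact live HEK cells; FP after avidin binding of uncleaved biotin substrate so inhibition keeps polarization high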
RTF Ca sens inh = cardiac RTF calcium desensitization; P19429+P45379; inhibition, % at 7.15 µM; 340,000 compounds, 0.12% hits; AID 493244; IANBD-labeled cardiac RTF, Ca2+ fluorescence;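 active means inhibition above the mean inhibition of all tested compounds plus 3 SD, cut at about 17% in these data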;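 further: assay run at fixed EC70 calcium of 1.6 mM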
CRFR2-BP antag = CRF-BP/CRF-R2 complex antagonism; HEK293 CRF-R2/CRF-BP, CRF-induced calcium fluorescence; 350,000 compounds, 0.59% hits; AID 588475; inhibition, % at 11.8 µM;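 active means inhibition of the ligand-induced calcium signal above about 50% at the single tested concentration, limit read from the data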
Of the large screens only hits and unclear results are named; the others gave an inactive call; ! = not active in a repeat.

CCOC(=O)c1cc(-c2ccccc2)sc1NC(=O)c1ccc(OC)cc1	none (no result: cardiac RTF act, IDE act, RTF Ca sens inh)
CC(C)c1ccc(Nc2nc(Cl)nc(NCc3ccco3)n2)cc1	none
Cc1cc(C)cc(-n2c(C)cc(/C=C3\C(=N)N4N=C(CC(C)C)SC4=NC3=O)c2C)c1	CRFBP-R2 agonist 60
Nc1ccccc1SC1CC(=O)N(c2ccc3c(c2)OCO3)C1=O (centres undefined)	CRFR2-BP antag 84.5 (no result: cardiac RTF act, IDE act, RTF Ca sens inh)
Cc1cc(C)c(NC(=O)/C(=C/c2ccccc2)c2ccccc2)c(C)c1	CRFR2-BP antag 66.9
COc1ccc(N=Cc2cc3c(cc2O)OC(N)=C(C#N)C3c2ccccc2)cc1 (centres undefined)	cardiac RTF act 71
COC(=O)c1c(NC(=O)CCl)sc(C(=O)N2CCOCC2)c1C	none
Cc1ccc(C(=O)NNC(=O)c2ccccc2)cc1S(=O)(=O)N1CCCCC1	none
COc1cc(NC(=O)c2ccccc2)c(OC)cc1Cl	none
CCOC(=O)C(=CNNc1ccccc1)C(=O)OCC	none
C=Cc1c(C)c2cc3[nH]c(cc4nc(cc5nc(cc1[nH]2)C(C)=C5CCC(=O)O)C(CCC(=O)O)=C4C)c(C)c3C=C	RTF Ca sens inh 55!
CC(=O)C1(O)CCC2C3CC(C)C4=CC(=O)C=CC4(C)C3(F)C(O)CC21C (centres undefined)	CRFR2-BP antag 78.9 (no result: IDE inh)
COc1ccccc1NC(=O)Cc1nnc(SCC(=O)NC2CCCCC2)n1C	none
COc1cccc(CN(C)C[C@H]2OCc3cnnn3CCCC(=O)N([C@@H](C)CO)C[C@@H]2C)c1	none (no result: cardiac RTF act, IDE act, IDE inh, RTF Ca sens inh)
COc1ccc(C2(SCC(N)C(=O)O)c3ccccc3-c3ccccc32)cc1 (centres undefined)	none (no result: IDE inh)
FC(F)(F)c1cc(C(F)(F)F)c2ccc(N3CCN(c4ccc(Cl)cc4)CC3)nc2n1	none
Cc1ccc(C(=O)COC(=O)CCN2C(=O)C3C4C=CC(C5CC45)C3C2=O)cc1 (centres undefined)	CRFR2-BP antag 91.1
CC1=C(C(=O)OC(C)(C)C)C(c2cccc3ccccc23)NC(=O)N1 (centres undefined)	CRFR2-BP antag 65.4
OCCOCCN1CCN(C(=S)Nc2ccccc2)CC1	CRFR2-BP antag 70
CC(C)NC(=O)/C(C#N)=C/c1ccc(N(C)C)o1	cardiac RTF act 72.9
Cc1ccc(NC(=O)COc2ccc(Br)cc2CO)cc1S(=O)(=O)N1CCOCC1	none
COc1cccc(/C=N/Nc2snc(SC)c2C#N)c1O	CRFBP-R2 agonist 69
O=S1(=O)CCO[C@H]2Cc3ccccc3[C@H]2N1Cc1ccc(F)cc1	none
O=C(O)CCC(=O)OCCN(Cc1ccc(Oc2ccc([N+](=O)[O-])cc2)cc1)C(=O)C(Cl)Cl	none (no result: IDE inh)
C[C@H](CO)N1C[C@H](C)[C@@H](CN(C)S(=O)(=O)c2cccs2)Oc2c(NC(=O)NC3CCCCC3)cccc2C1=O	none
COC(=O)c1ccc(OCc2cc(=O)n3ccsc3n2)cc1	none
CC(=O)c1ccc(NC(=O)CSc2nnc(C3CC3)n2C2CC2)cc1	none
NC(=O)C1=C(c2ccccc2)c2ccccc2C1=O	CRFBP-R2 agonist 66.7 (no result: IDE inh)
CCOC(=O)C(C)(C)N(Cc1ccc(C)cc1)S(=O)(=O)c1ccc(Cl)c([N+](=O)[O-])c1	CRFR2-BP antag 67.0
NC(=O)c1sc2nc3c(c(-c4ccco4)c2c1N)CCC3	none
COc1ccc(N2CCOCC2)c(NC(=O)c2cccnc2)c1	none
O=C(NCc1ccc(OC(F)(F)F)cc1)c1cccc2c1C(=O)c1ccc(N3CCCCC3)cc1S2(=O)=O	CRFBP-R2 agonist 68
O=C(CSc1nnc(NC(=O)c2ccccc2F)s1)NCC1CCCO1 (centres undefined)	none
CCCCNC(=O)Cn1c(=O)c2c(ncn2CC)n(Cc2ccccc2)c1=O	none
Cc1cccc(OCCCC(=O)NC2CCCCC2)c1	none
Cc1cccc(C(=O)NCCN2CCOCC2)c1[N+](=O)[O-]	IDE act 27.9
CCN1CCN(C(=O)CCn2c(=O)c3cccn3c3cccnc32)CC1	none
COC(=O)CC(NC(=O)c1ccc(C)cc1)c1ccc2c(c1)OCO2 (centres undefined)	CRFR2-BP antag 107
CCOc1ccccc1Nc1ccnc2cc(Cl)ccc12	CRFR2-BP antag 59
C#CCOCCOCCOCCNc1nc(N2CCN(C(=O)CCCCCCCCCCNC(=O)[C@H]([C@@H](C)CC)n3cc(CCCCN=C(N)N)nn3)CC2)nc(N2CCN(C(=O)CCCCCCCCCCNC(=O)[C@H]([C@@H](C)CC)n3cc(CCCCN=C(N)N)nn3)CC2)n1	none (no result: CRFBP-R2 agonist, cardiac RTF act, IDE act, RTF Ca sens inh, CRFR2-BP antag)
Cc1ccc(NC(=O)CCc2nnc3ccc(NCc4ccco4)nn23)nc1	none
Cc1onc(-c2ccccc2)c1C(=O)NC(=S)NNC(=O)c1ccccc1O	CRFBP-R2 agonist 202
COC(=O)c1c(NC(=O)CN2CCC3(O)CCCCC3C2c2ccc(OC)cc2OC)sc(C)c1C (centres undefined)	none
C=CCn1c(C)cc(C(=O)CSc2nnc(Cc3ccccc3)o2)c1C	CRFR2-BP antag 56.0
CCOc1ccc(S(=O)(=O)N2CCN(C(=O)C3CSC4(C)CCC(=O)N34)CC2)cc1 (centres undefined)	none
O=C(Nc1cc(C(F)(F)F)ccc1-n1cncn1)c1ccc(Cl)cc1	CRFR2-BP antag 81.7
CCCCC(=O)NC(=S)NNC(=O)CCc1ccccc1	CRFBP-R2 agonist 71
O=C(CN(Cc1ccc(F)cc1)C(=O)CNS(=O)(=O)c1ccc(Cl)cc1)NCC1CCCO1 (centres undefined)	none
COc1cccc(CN2CCN(S(=O)(=O)c3ccc(NC(C)=O)cc3)CC2)c1OC	none
COCCNC(=O)CN(Cc1ccccc1)S(=O)(=O)c1ccc2nc(C)sc2c1	none
COc1ccccc1C/C(N)=N/OC(=O)COc1cccc(C)c1C	RTF Ca sens inh 19.3
CC(=O)c1cc(NC(=O)c2cccc(C(F)(F)F)c2)c(=O)oc1/C=C/N(C)C	CRFBP-R2 agonist 76
COc1ccc(C(=O)NNC(=S)NC(=O)c2cccs2)cc1	none
Cc1ccc(C(=O)NCc2cccnc2)o1	CRFR2-BP antag 84
O=C(Nc1ccc(N2CCCCCC2)cc1)c1ccc[nH]1	none
CCOC(=O)C1=C(O)c2ccccc2C(=O)/C1=C\c1ccc(C)cc1	CRFBP-R2 agonist 111.0
CCOc1cc(C(=S)N2CCN(C)CC2)ccc1OCC(=O)N1CCCC1	none
NC(=S)n1[nH]c(-c2ccc([N+](=O)[O-])cc2)c(N=Nc2ccccc2[N+](=O)[O-])c1=O	none (no result: IDE inh)
O=C(NNC(=S)NC(=O)c1ccc(Br)cc1)c1ccc([N+](=O)[O-])cc1	CRFBP-R2 agonist 95
COc1ccc(/C=N/Nc2snc(SC)c2C#N)cc1OC	none
NC(N)=N/N=C(\N=Nc1ccccc1)c1ccc(Cl)cc1	none (no result: IDE inh)
Cc1cccc(C(=O)NC(=S)NNC(=O)COc2ccc(Cl)cc2)c1	CRFBP-R2 agonist 59.0 (no result: IDE inh)
